Experimental data taken from PubChem BioAssay (Tox21).
Inconclusive results are not listed. Entries that show only a call come without a potency. The source made the active and inactive calls. Unless noted, the call rests on the fitted dose curve.

Columns and labels:
[1] = qHTS assay to identify small molecule antagonists of the sonic hedgehog signaling (Shh) pathway (AID 1259369); further: nearly all actives have a fitted effect of over 45% in size; further: potency means the concentration at half of the fitted maximal effect
How it was run: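 NIH/3T3-derived Gli1-Luc reporter cells plated 4 h, dosed with compound, then stimulated with conditioned medium for 24 h at 37 C. Firefly luciferase luminescence read after 30 min with detection reagent at room temperature.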

[2] = qHTS assay to identify small molecule agonists of the androgen receptor (AR) signaling pathway in the presence of an antagonist - cell viability counter screen (AID 1259379; active means well fitted curve in the direction sought with a large enough effect in the repeat runs; an effect the other way counts as inactive or inconclusive; further: nearly all actives have a fitted effect of over 25% in size; further: potency means the concentration at half of the fitted maximal effect)
How it was run: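 MDA-kb2 cells (MMTV-luciferase, AR/GR), 3,000/well, 5 h attachment, then 3.0 µM nilutamide (final) and compounds at 15 concentrations. Viability by CellTiter-Fluor fluorescence after 16 h at 37 °C, 0% CO2, in the reporter wells.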

[3] = qHTS assay to identify small molecule agonists of the estrogen receptor beta (ER-beta) signaling pathway - cell viability counter screen (AID 1259380; active means well fitted curve in the direction sought with a large enough effect in the repeat runs; an effect the other way counts as inactive or inconclusive; further: nearly all actives have a fitted effect of over 30% in size; further: potency means the concentration at half of the fitted maximal effect)
How it was run: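 ER-beta-UAS-bla HEK293T cells in medium with 2% charcoal-stripped FBS, pre-incubated 6 hr, then treated 16 hr at 37C. Cytotoxicity read in the same wells by CellTiter-Glo luminescence after 30 min at room temperature.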

[4] = qHTS assay to identify small molecule antagonists of the estrogen receptor beta (ER-beta) signaling pathway - cell viability counter screen (AID 1259382; active means well fitted curve in the direction sought with a large enough effect in the repeat runs; an effect the other way counts as inactive or inconclusive; further: nearly all actives have a fitted effect of over 55% in size; further: potency means the concentration at half of the fitted maximal effect)
How it was run: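 ER-beta-UAS-bla HEK293T cells in 2% charcoal-stripped FBS medium, treated with compound plus 1 nM 17-beta-estradiol for 16 h at 37C. Viability read by CellTiter-Glo luminescence after 30 min at room temperature in the same wells.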

[5] = qHTS assay to identify small molecule agonists or antagonists of the thyroid stimulating hormone receptor (TSHR) signaling pathway - wild type cell line counter screen (AID 1259384)
How it was run: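 Counter screen in untransfected Hek293: compounds (15-point titration, triplicate) plus phosphodiesterase inhibitor Ro20-1724 added after 18 h plating; 30 min RT. Intracellular cAMP via competitive d2/cryptate immunoassay, 1 h incubation.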

[6] = molecular target: Thyrotropin receptor (Homo sapiens) (UniProt P16473); test: qHTS assay to identify small molecule antagonists of the thyroid stimulating hormone receptor (TSHR) signaling pathway (AID 1259385); further: nearly all actives have a fitted effect of over 20% in size
Chain of Thyrotropin receptor (Homo sapiens) (P16473 whole entry, looked up): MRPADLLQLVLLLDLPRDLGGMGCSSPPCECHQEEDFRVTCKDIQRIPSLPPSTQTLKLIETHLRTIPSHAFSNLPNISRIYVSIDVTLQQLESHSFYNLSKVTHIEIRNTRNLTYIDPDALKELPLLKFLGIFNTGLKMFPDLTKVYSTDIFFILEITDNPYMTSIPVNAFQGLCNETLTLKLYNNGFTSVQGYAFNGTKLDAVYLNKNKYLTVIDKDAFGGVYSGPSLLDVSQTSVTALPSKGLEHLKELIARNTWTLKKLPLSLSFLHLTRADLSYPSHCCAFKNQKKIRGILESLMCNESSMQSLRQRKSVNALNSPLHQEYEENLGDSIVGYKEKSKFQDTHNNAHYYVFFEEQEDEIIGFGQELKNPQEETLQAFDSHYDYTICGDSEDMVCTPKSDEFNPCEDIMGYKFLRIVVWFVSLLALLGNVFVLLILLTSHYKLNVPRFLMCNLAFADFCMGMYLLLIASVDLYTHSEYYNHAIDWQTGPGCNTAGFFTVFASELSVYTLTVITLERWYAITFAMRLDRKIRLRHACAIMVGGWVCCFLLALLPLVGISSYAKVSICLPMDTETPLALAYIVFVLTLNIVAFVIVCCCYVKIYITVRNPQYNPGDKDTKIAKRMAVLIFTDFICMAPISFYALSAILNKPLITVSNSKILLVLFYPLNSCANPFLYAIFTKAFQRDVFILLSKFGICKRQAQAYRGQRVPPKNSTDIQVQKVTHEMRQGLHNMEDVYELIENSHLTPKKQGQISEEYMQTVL
How it was run: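 Antagonist mode: compound-treated TSHR-expressing HEK293 cells were stimulated with 1.5 ng/mL TSH (final) in presence of Ro20-1724 for 30 min at RT. HTRF cAMP detection after 1 h; each compound tested at 15 concentrations, triplicate.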

[7] = molecular target: Estrogen receptor (Homo sapiens) (UniProt P03372); test: qHTS assay to identify small molecule agonists of the estrogen receptor alpha (ER-alpha) signaling pathway in the presence of an antagonist (AID 1259383); further: nearly all actives have a fitted effect of over 15% in size; further: potency means the concentration at half of the fitted maximal effect; on activation: top concentration of the series differs between compounds
Chain of Estrogen receptor (Homo sapiens) (P03372 whole entry, looked up): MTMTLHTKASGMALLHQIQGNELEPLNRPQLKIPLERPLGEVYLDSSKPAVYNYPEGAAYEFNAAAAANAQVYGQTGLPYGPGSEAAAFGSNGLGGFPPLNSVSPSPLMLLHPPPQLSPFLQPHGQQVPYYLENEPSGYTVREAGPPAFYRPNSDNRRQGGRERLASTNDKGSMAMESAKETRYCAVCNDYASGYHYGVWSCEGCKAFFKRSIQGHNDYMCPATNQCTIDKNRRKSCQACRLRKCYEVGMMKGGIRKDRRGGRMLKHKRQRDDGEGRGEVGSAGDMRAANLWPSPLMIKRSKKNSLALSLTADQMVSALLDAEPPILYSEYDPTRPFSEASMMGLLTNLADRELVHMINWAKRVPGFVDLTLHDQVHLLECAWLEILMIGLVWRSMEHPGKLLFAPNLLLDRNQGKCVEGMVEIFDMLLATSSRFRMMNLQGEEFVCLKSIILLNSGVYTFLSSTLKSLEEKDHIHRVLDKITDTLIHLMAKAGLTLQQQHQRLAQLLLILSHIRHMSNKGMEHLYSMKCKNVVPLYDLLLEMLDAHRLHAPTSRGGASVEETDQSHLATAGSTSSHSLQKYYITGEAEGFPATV
How it was run: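 VM7Luc4E2 cells express endogenous full-length ER-alpha with an ERE-luciferase reporter and were hormone-deprived for 5 days. Compounds at 15 concentrations were added with 10.0nM ICI-182,780 for 22hr at 37C. Luminescence was read with ONE-Glo.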

[8] = molecular target: Androgen receptor (Homo sapiens) (UniProt P10275); test: qHTS assay to identify small molecule agonists of the androgen receptor (AR) signaling pathway in the presence of an antagonist (AID 1259381); further: nearly all actives have a fitted effect of over 15% in size
Chain of Androgen receptor (Homo sapiens) (P10275 whole entry, looked up): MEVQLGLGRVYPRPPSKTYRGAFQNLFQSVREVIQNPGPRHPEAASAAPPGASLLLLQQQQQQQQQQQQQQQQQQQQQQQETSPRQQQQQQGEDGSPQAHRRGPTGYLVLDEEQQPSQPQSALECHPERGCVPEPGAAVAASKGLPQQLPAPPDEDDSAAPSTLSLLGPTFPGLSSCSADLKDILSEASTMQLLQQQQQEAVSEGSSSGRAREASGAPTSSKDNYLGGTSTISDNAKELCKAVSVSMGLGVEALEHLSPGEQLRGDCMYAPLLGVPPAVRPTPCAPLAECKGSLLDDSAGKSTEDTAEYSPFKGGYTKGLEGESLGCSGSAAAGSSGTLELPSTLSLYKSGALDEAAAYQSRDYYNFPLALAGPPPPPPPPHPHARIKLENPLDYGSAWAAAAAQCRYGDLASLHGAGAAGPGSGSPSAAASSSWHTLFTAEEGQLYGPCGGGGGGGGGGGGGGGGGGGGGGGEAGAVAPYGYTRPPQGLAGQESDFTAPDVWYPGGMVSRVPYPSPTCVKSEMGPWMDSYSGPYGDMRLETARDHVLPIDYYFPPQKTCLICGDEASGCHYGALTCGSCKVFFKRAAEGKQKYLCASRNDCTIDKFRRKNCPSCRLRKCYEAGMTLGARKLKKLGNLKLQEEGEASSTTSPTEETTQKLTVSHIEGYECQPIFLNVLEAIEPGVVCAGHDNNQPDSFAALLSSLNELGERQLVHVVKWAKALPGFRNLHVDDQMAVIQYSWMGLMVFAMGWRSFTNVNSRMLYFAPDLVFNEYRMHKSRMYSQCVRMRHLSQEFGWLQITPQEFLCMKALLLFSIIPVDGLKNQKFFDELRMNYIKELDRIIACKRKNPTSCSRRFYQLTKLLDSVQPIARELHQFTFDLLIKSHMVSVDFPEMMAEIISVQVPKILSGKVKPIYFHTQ
How it was run: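 MDA-kb2 cells carrying MMTV-luciferase (AR/GR responsive), 3,000 cells/well, co-treated with 3.0 uM nilutamide final. Compounds at 15 concentrations, 16 hr at 37C without CO2. Luciferase luminescence read after 30 min with ONE-Glo.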

[9] = molecular target: Estrogen receptor beta (Homo sapiens) (UniProt Q92731); test: qHTS assay to identify small molecule antagonists of the estrogen receptor beta (ER-beta) signaling pathway (AID 1259378; active means well fitted inhibition curve with a large enough effect in the signal ratio in the repeat runs, not every such curve was filed as active; the % refers to the signal ratio; further: potency means the concentration at half of the fitted maximal effect)
Chain of Estrogen receptor beta (Homo sapiens) (Q92731 whole entry, looked up): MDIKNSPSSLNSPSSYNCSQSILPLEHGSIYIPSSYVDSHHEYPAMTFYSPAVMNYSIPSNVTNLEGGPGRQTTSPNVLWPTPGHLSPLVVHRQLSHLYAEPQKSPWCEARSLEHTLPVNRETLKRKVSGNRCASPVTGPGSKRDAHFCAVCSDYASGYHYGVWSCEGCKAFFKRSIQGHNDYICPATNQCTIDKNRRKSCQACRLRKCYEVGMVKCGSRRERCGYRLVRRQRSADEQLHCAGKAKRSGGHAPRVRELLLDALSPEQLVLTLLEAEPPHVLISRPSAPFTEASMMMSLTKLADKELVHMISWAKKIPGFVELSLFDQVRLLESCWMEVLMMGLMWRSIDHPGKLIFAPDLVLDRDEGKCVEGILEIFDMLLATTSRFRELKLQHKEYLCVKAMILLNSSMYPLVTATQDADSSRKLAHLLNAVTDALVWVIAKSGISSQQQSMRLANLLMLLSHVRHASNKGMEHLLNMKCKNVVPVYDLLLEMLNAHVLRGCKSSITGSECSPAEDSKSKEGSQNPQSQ
How it was run: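 Antagonist mode: compounds added to beta-lactamase reporter HEK293T ER-beta-UAS cells stimulated with E2 (1nM final), 16 hr at 37C. LiveBLAzer B/G FRET substrate, 2 hours room temperature, fluorescence read-out.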

[10] = molecular target: Estrogen receptor beta (Homo sapiens) (UniProt Q92731); test: qHTS assay to identify small molecule agonists of the estrogen receptor beta (ER-beta) signaling pathway (AID 1259377; active means well fitted activation curve with a large enough effect in the signal ratio in the repeat runs, not every such curve was filed as active; the % refers to the signal ratio)
How it was run: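 A UAS-controlled beta-lactamase reporter in ER-beta-UAS-bla HEK293T cells reports receptor activation. Compounds act for 16 hr at 37C in 2% charcoal-stripped serum, and a FRET substrate is read by fluorescence after 2 hours.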

Compound	Potency [1]	Potency [2]	Potency [3]	Potency [4]	outcome [5]	Potency [6]	Potency [7]	Potency [8]	Potency [9]	Potency [10]
O=C(O)c1cccnc1C(=O)O	inactive	inactive	inactive	inactive	inactive	inactive	–	–	–	–
COC(=O)[C@@H]1CC2=CC(=O)CC[C@]2(C)[C@@]23O[C@@H]2C[C@@]2(C)[C@@H](CC[C@@]24CCC(=O)O4)[C@H]13	inactive	inactive	inactive	inactive	inactive	inactive	inactive	–	–	–
CC(C)CCCC(=O)O	inactive	inactive	inactive	inactive	–	–	inactive	inactive	–	–
CCCCCCCC/C=C\CCCCCCCC(=O)OC	inactive	inactive	inactive	inactive	inactive	inactive	–	–	inactive	–
CC(C)CCCCCCOC(=O)CCCCC(=O)OCCCCCCC(C)C	inactive	inactive	inactive	inactive	inactive	inactive	inactive	–	–	–
CCCCCCOC(=O)CCCCCCCC(=O)OCCCCCC	inactive	inactive	inactive	inactive	inactive	inactive	–	–	–	–
CCn1nc(C)c2c1C(=O)NCC(c1ccc(O)cc1)=N2	0.0122 µM (active)	inactive	inactive	inactive	inactive	–	–	–	–	–
CC1=CC(O)CC(C)(C)C1 (centres undefined)	inactive	inactive	inactive	inactive	inactive	inactive	–	–	–	–
C=C(C)C(=O)OCCOC(=O)CC(C)=O	inactive	inactive	inactive	inactive	inactive	inactive	–	–	inactive	–
COc1ccc([C@@H]2Sc3ccccc3NC(=O)[C@@H]2O)cc1	inactive	inactive	inactive	inactive	inactive	inactive	–	inactive	–	–
O=[N+]([O-])c1cccc(S(=O)(=O)NCCNS(=O)(=O)c2cccc([N+](=O)[O-])c2)c1	inactive	inactive	inactive	inactive	–	–	inactive	inactive	–	–
CNC(=O)N(c1ccccc1)c1ccccc1	6.89 µM (active)	inactive	inactive	inactive	inactive	inactive	inactive	inactive	–	–
CCOC(=O)c1ccccc1OC	inactive	inactive	inactive	inactive	inactive	inactive	–	–	inactive	–
C[N+](C)(C)CCOC(N)=O	inactive	inactive	inactive	inactive	inactive	inactive	–	inactive	–	–
O=C(NCCCN1CCOCC1)c1ccc(Cl)cc1	inactive	inactive	inactive	inactive	inactive	inactive	inactive	–	–	–
CCCCN(CCCC)C(=S)SSC(=S)N(CCCC)CCCC	1.91 µM (active)	–	inactive	–	inactive	inactive	inactive	–	–	inactive
CCCCC(=O)O[C@]1(C(=O)CO)CC[C@H]2[C@@H]3CCC4=CC(=O)CC[C@]4(C)[C@H]3[C@@H](O)C[C@@]21C	inactive	inactive	inactive	inactive	inactive	–	inactive	–	–	–
N#C[C@@H]1C[C@@H]2C[C@@H]2N1C(=O)[C@@H](N)C12CC3CC(CC(O)(C3)C1)C2	inactive	inactive	inactive	inactive	inactive	inactive	inactive	–	–	–
COc1cc2ncnc(Nc3ccc(F)c(Cl)c3)c2cc1OCCCN1CCOCC1	15 µM (active)	–	6.68 µM (active)	–	inactive	inactive	inactive	inactive	7.5 µM (active)	–
O=C(C(=O)c1ccccc1)c1ccccc1	inactive	inactive	inactive	inactive	–	–	–	–	–	–
CCC(C)(O)CCC=C(C)C (centres undefined)	inactive	inactive	inactive	inactive	inactive	inactive	inactive	–	–	–
OCC1CC=CCC1 (centres undefined)	inactive	inactive	inactive	inactive	inactive	inactive	–	inactive	–	–
COC(=O)c1cc(S(N)(=O)=O)ccc1OC	inactive	inactive	inactive	inactive	inactive	inactive	inactive	inactive	–	–
Nc1ccc(S(=O)(=O)O)c(N)c1	inactive	inactive	inactive	inactive	inactive	inactive	inactive	–	–	–
COCC(O)CO (centres undefined)	inactive	inactive	inactive	inactive	inactive	inactive	inactive	–	–	–
O=C(O)c1ccccc1NCCc1ccccc1	inactive	inactive	inactive	inactive	inactive	inactive	–	inactive	–	–
CCCc1c(OCCCOc2ccc(OCC(=O)O)cc2)ccc(C(C)=O)c1O	inactive	inactive	17.2 µM (active)	–	inactive	inactive	–	inactive	–	–

Compound	Potency [1]	Potency [2]	Potency [3]	Potency [4]	outcome [5]	Potency [6]	Potency [7]	Potency [8]	Potency [9]	Potency [10]
CCN(Cc1cccc(S(=O)(=O)O)c1)c1ccc(C(=C2C=CC(=[N+](CC)Cc3cccc(S(=O)(=O)[O-])c3)C=C2)c2ccccc2)cc1	inactive	inactive	inactive	inactive	inactive	inactive	inactive	–	–	–
CC(N)CN (centres undefined)	inactive	inactive	inactive	inactive	inactive	inactive	inactive	–	–	–
CC1=NN(c2ccc(C(=O)O)cc2)C(=O)C1	inactive	inactive	inactive	inactive	–	–	–	inactive	–	–
C[C@@H]1C[C@H]2[C@@H]3CCC4=CC(=O)C=C[C@]4(C)[C@@]3(F)[C@@H](O)C[C@]2(C)[C@@]1(O)C(=O)CO	0.492 µM (active)	inactive	inactive	inactive	–	–	–	–	–	–
COc1cc2[nH]c(=O)[nH]c(=O)c2cc1OC	inactive	inactive	inactive	inactive	inactive	inactive	inactive	–	–	–
CCC(C)(C)C1CCC(O)CC1 (centres undefined)	inactive	inactive	inactive	inactive	inactive	inactive	inactive	–	–	–
O=c1[nH]c2ccc(S(=O)CCN3CCC(Cc4ccc(F)cc4)CC3)cc2o1 (centres undefined)	inactive	–	inactive	inactive	inactive	inactive	inactive	–	–	inactive
C/C(=N/NC(=O)c1ccncc1)C(=O)O	inactive	inactive	inactive	inactive	inactive	inactive	inactive	inactive	–	–
CC1=CC(=O)CC(C)(C)C1(O)/C=C/C(C)=C\C(=O)O (centres undefined)	inactive	inactive	inactive	inactive	inactive	inactive	–	–	–	–
c1ccc(COCc2ccccc2)cc1	inactive	inactive	inactive	inactive	inactive	inactive	inactive	–	–	–
Nc1c(I)cc(I)c(C(=O)N(CCC(=O)O)c2ccccc2)c1I	inactive	inactive	inactive	inactive	–	–	–	inactive	–	–
COc1cc2c(cc1OC)-c1cc(=Nc3c(C)cc(C)cc3C)n(C)c(=O)n1CC2	0.596 µM (active)	inactive	inactive	inactive	inactive	inactive	–	inactive	–	–
CCOC(=N)CC(=O)OCC	–	inactive	–	–	inactive	inactive	inactive	–	inactive	inactive
O=C(O)Cc1ccc(-c2ccccc2)cc1	inactive	inactive	–	inactive	inactive	inactive	inactive	inactive	–	–
CCCCCCCCCCOS(=O)(=O)O	inactive	inactive	–	inactive	inactive	inactive	inactive	–	–	–
CCOC(=O)N1CCC(n2c(=O)[nH]c3cc(Cl)ccc32)CC1	–	29.8 µM (active)	inactive	inactive	inactive	inactive	inactive	inactive	–	inactive
CCCCC1C(=O)N(c2ccccc2)N(c2ccc(O)cc2)C1=O (centres undefined)	7.5 µM (active)	–	23.7 µM (active)	29.8 µM (active)	–	–	–	inactive	–	–
Oc1ccc(Nc2ccccc2)cc1	inactive	inactive	–	–	inactive	–	inactive	inactive	–	–
O=C(O)c1c(O)c(-c2ccccc2)nc2ccccc12	inactive	inactive	–	–	inactive	inactive	inactive	inactive	–	–
CC(C)(C)C(=O)O	–	inactive	inactive	inactive	inactive	inactive	–	–	inactive	inactive
O=C(N/N=C/c1ccc([N+](=O)[O-])o1)c1ccc(O)cc1	11.9 µM (active)	11.9 µM (active)	–	inactive	inactive	inactive	inactive	inactive	–	–
CC(=O)CC(c1ccc([N+](=O)[O-])cc1)c1c(O)c2ccccc2oc1=O (centres undefined)	inactive	inactive	–	inactive	inactive	–	inactive	–	–	–
C[Si]1(C)O[Si](C)(C)O[Si](C)(C)O1	inactive	inactive	–	inactive	inactive	inactive	–	inactive	–	–
CC1C2CC(CC2C2CCCC(O)C2)C1(C)C (centres undefined)	inactive	inactive	–	–	inactive	inactive	–	–	–	–
CC(=O)Oc1ccc(C(=C2CCCCC2)c2ccc(OC(C)=O)cc2)cc1	–	inactive	–	inactive	inactive	inactive	2.37 µM (active)	–	0.0106 µM (active)	inactive
CCCCCCCC/C=C\CCCCCCCC(=O)OC(CO)CO	–	–	–	–	–	–	–	–	–	inactive
